Source: ChEMBL document CHEMBL1961873, “Compounds: GSK PKIS; Assays: Nanosyn kinase panel” (2012)

Columns and labels:
[1] = target: Leukocyte tyrosine kinase receptor (Homo sapiens) (UniProt P29376); details: at 1 µM;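 note: each value is the mean inhibition of LTK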
[2] = target: Tyrosine-protein kinase Lyn (Homo sapiens) (UniProt P07948); details: at 0.1 µM
[3] = target: Tyrosine-protein kinase Lyn (Homo sapiens) (UniProt P07948); details: at 1 µM
[4] = target: Tyrosine-protein kinase Lyn (Homo sapiens) (UniProt P07948); details: at 0.1 µM; remark: listed apart in the source
[5] = target: Tyrosine-protein kinase Lyn (Homo sapiens) (UniProt P07948); details: at 1 µM; remark: listed apart in the source
[6] = target: T1, Tyrosine-protein kinase Mer (Homo sapiens) (UniProt Q12866); details: at 0.1 µM
T1 sequence (whole entry): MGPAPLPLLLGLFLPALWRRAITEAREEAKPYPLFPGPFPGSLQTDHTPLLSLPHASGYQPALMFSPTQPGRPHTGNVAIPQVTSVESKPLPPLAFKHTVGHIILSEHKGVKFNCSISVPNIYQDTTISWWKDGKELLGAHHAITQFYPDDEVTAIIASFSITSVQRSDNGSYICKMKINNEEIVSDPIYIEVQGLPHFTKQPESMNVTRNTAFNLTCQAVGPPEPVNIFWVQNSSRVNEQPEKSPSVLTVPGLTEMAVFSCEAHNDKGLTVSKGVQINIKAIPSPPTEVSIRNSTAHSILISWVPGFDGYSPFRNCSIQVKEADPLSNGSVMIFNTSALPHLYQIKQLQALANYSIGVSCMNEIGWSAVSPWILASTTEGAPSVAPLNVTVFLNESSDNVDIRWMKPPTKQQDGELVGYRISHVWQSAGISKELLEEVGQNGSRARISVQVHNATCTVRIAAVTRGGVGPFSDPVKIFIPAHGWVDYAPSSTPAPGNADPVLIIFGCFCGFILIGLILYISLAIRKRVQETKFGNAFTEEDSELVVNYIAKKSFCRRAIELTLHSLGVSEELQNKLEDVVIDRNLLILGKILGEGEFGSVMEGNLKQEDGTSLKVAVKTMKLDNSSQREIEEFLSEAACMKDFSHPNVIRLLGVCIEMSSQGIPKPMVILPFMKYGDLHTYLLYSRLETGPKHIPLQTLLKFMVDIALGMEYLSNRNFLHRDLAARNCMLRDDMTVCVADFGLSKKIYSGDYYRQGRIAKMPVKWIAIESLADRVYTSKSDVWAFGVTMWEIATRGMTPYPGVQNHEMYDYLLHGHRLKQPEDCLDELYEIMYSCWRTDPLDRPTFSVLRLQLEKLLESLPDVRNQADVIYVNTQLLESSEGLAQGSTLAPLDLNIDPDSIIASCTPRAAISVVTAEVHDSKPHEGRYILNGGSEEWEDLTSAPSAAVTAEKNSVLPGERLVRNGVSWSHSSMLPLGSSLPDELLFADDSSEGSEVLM

[7] = target: T1, Tyrosine-protein kinase Mer (Homo sapiens); details: at 1 µM
[8] = target: Hepatocyte growth factor receptor (Homo sapiens) (UniProt P08581); details: at 0.1 µM
[9] = target: Hepatocyte growth factor receptor (Homo sapiens) (UniProt P08581); details: at 1 µM
[10] = target: T2, Muscle, skeletal receptor tyrosine-protein kinase (Homo sapiens) (UniProt O15146); details: at 0.1 µM
T2 sequence (whole entry): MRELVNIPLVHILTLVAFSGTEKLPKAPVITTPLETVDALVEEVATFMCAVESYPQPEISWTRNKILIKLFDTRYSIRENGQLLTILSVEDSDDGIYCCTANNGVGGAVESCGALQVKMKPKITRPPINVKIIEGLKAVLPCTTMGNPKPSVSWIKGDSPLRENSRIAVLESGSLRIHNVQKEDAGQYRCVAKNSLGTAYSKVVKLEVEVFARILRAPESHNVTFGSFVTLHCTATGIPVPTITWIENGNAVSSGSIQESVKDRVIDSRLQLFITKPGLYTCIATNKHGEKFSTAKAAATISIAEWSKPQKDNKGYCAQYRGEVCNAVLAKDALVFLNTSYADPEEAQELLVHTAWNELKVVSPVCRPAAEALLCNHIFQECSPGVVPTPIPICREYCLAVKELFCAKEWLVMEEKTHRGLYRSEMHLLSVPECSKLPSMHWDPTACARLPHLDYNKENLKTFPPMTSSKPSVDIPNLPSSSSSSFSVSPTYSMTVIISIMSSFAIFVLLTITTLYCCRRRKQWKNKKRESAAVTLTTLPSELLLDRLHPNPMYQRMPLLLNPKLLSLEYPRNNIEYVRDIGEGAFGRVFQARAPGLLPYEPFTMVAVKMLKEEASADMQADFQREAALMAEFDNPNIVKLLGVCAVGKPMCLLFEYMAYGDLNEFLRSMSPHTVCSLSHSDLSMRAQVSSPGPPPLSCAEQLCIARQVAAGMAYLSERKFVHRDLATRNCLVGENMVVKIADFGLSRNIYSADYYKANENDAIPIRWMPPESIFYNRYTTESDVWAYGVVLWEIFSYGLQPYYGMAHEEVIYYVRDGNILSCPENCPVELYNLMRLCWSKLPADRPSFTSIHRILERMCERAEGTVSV

[11] = target: T2, Muscle, skeletal receptor tyrosine-protein kinase (Homo sapiens); details: at 1 µM
[12] = target: Platelet-derived growth factor receptor alpha (Homo sapiens) (UniProt P16234); details: at 0.1 µM
Platelet-derived growth factor receptor alpha (Homo sapiens), sequence (P16234 whole entry): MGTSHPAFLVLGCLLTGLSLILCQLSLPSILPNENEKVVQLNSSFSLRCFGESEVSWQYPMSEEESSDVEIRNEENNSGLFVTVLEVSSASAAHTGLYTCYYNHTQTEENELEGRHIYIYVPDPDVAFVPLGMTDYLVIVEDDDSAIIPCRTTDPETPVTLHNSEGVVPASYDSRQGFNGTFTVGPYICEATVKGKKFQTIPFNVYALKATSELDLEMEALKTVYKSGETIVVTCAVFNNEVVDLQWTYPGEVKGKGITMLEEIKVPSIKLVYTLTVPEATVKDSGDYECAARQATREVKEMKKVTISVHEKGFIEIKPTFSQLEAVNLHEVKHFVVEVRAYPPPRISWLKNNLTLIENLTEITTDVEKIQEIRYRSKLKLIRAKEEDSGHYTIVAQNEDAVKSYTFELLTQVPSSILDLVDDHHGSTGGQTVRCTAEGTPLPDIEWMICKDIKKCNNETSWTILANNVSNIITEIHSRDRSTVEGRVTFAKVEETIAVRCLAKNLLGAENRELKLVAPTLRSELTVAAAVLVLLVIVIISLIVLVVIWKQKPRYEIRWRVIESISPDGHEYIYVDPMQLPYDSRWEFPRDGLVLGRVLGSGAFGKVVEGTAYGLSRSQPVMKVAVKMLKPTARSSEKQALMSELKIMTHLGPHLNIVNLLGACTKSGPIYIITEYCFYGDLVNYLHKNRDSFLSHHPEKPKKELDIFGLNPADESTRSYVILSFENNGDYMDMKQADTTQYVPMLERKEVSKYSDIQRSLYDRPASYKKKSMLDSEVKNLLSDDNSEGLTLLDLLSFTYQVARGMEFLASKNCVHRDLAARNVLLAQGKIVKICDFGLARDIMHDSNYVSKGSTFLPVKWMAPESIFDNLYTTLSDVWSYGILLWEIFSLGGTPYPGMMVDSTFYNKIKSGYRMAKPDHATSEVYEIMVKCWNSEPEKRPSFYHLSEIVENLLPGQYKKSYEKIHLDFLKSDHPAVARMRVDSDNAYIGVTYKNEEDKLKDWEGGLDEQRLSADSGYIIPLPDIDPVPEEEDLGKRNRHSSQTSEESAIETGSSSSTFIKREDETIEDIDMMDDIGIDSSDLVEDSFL

[13] = target: Platelet-derived growth factor receptor alpha (Homo sapiens) (UniProt P16234); details: at 1 µM
[14] = tested on: Platelet-derived growth factor receptor alpha (Homo sapiens), P16234 [D842V]; details: at 0.1 µM
Platelet-derived growth factor receptor alpha (Homo sapiens), P16234 [D842V], sequence (P16234 whole entry D842V): as the sequence (P16234 whole entry) above, with D842V counted along it

[15] = tested on: Platelet-derived growth factor receptor alpha (Homo sapiens), P16234 [D842V]; details: at 1 µM
[16] = tested on: Platelet-derived growth factor receptor alpha (Homo sapiens), P16234 [T674I]; details: at 0.1 µM
Platelet-derived growth factor receptor alpha (Homo sapiens), P16234 [T674I], sequence (P16234 whole entry T674I): as the sequence (P16234 whole entry) above, with T674I counted along it

[17] = tested on: Platelet-derived growth factor receptor alpha (Homo sapiens), P16234 [T674I]; details: at 1 µM
[18] = tested on: Platelet-derived growth factor receptor alpha (Homo sapiens), P16234 [V561D]; details: at 0.1 µM
[19] = tested on: Platelet-derived growth factor receptor alpha (Homo sapiens), P16234 [V561D]; details: at 1 µM
[20] = target: Platelet-derived growth factor receptor beta (Homo sapiens) (UniProt P09619); details: at 0.1 µM;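 note: reported value is the mean percent inhibition of the kinase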
Platelet-derived growth factor receptor beta (Homo sapiens), sequence (P09619 whole entry): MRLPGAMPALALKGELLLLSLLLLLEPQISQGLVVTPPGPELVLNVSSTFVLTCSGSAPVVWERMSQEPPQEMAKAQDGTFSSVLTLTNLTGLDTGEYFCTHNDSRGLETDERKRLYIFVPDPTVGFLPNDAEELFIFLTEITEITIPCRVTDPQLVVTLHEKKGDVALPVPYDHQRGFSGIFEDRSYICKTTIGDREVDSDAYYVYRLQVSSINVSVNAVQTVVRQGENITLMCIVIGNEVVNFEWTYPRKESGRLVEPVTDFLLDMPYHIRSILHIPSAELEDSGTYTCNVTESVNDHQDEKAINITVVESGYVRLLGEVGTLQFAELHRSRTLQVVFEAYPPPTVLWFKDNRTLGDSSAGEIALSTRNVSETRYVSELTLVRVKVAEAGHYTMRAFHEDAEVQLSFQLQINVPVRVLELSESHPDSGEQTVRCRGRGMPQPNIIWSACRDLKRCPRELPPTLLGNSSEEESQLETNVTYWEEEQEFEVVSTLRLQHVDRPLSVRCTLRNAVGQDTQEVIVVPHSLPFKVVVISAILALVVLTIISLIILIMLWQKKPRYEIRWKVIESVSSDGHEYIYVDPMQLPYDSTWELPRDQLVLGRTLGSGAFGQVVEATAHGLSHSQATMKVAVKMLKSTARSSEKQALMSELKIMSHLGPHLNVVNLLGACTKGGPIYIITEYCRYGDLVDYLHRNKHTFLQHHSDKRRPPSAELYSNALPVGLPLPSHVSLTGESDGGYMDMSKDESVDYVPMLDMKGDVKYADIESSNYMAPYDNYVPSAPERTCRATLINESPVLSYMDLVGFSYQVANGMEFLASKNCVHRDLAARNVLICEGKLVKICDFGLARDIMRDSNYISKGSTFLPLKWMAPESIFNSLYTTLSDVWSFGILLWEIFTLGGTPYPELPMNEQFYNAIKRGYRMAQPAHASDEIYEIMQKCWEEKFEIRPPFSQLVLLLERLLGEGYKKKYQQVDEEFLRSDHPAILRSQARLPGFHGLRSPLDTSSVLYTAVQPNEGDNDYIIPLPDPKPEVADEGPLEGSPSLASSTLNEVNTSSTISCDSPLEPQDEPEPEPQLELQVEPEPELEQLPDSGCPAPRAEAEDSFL

Tyrosine-protein kinase Lyn (Homo sapiens), sequence (P07948 2-512 limits assumed): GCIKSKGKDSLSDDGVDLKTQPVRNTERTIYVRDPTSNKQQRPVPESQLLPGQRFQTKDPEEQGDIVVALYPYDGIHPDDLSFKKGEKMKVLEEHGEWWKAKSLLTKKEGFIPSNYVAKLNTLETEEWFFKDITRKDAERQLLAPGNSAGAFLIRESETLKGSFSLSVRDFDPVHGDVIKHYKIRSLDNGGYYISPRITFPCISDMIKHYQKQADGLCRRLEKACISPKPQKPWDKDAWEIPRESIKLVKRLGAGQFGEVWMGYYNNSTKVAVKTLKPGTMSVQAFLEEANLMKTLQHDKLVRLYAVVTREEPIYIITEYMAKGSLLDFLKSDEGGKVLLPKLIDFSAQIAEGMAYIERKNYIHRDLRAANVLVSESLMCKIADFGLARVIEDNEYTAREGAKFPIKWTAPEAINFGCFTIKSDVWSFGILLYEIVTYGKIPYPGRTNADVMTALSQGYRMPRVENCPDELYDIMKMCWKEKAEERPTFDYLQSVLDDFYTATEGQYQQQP

Compound	inhibition [1] [%]	inhibition [2] [%]	inhibition [3] [%]	inhibition [4] [%]	inhibition [5] [%]	inhibition [6] [%]	inhibition [7] [%]	inhibition [8] [%]	inhibition [9] [%]	inhibition [10] [%]	inhibition [11] [%]	inhibition [12] [%]	inhibition [13] [%]	inhibition [14] [%]	inhibition [15] [%]	inhibition [16] [%]	inhibition [17] [%]	inhibition [18] [%]	inhibition [19] [%]	inhibition [20] [%]
Cc1nnc(-c2ccc(C)c(-c3ccc(C(=O)NCc4ccc(Cl)cc4)cc3)c2)o1	4.02	3.85	8.64	2.14	4.87	2.04	1.93	4.09	6.08	2.38	0.1	4.51	8.84	3.25	2.53	6.19	6	1.34	2	1.36
CNC(=O)c1cncc(/C=C/c2c(C)cccc2C)c1	-0.39	22.1	72.4	17.6	67.8	-0.47	3.56	-0.92	1.41	3.8	5.15	8.57	34.4	0.09	4.23	0.35	1.37	21.3	48	7.03
c1ccc(Oc2ccc(Nc3ncc(-c4ccccc4)o3)cc2)cc1	1.13	3.36	2.98	1.38	2.09	0.19	0.42	1.79	7.6	1.27	2.81	7.17	11.5	4.48	3.18	4.06	10	7.31	19.6	3.82
Cc1ccc(C(=O)NC(C)C)cc1-c1ccc(C(=O)NCC2CC2)cc1	-1.83	-2.52	-1.28	-1.84	-0.78	-1.23	-0.29	-2.98	-5.28	-2.44	-2.53	0.96	2.31	2.27	2.56	1.13	4.14	1.87	2.98	0.76
CCc1cccc(CC)c1/C=C/c1cncc(C(=O)NC)c1	0.4	3.99	5.8	1.75	4.91	-0.22	4.08	-0.26	1.69	3.82	0.76	9.56	7.82	0.6	1.22	2.23	2.91	-0.14	3.75	7.91
CS(=O)(=O)CCNCc1ccc(-c2ccc3ncnc(Nc4ccc(OCc5ccccc5)c(Br)c4)c3c2)o1	4.86	4.6	7.84	2.75	5.83	2.91	13.9	1.81	6.53	1.27	-1.75	6.94	12.7	2.31	4.09	2.28	5.56	3.03	5.85	3.75
